Shown are actives, neighbours in structure and some others; about 3.3% of the full set was active somewhere.
USP1-UAF1 inh: inhibitors of human USP1/UAF1 deubiquitinase; Potency, µM (top dose mostly 57.1 µM), for the others: at the top dose activity change, negative = inhibition, usual class: inhibitors; AID 743255; 0.23% of 390,000 active; O94782; recombinant USP1/UAF1, Ub-Rhodamine cleavage fluorescence; note: potency is the fitted concentration of half-maximal effect; nearly all actives have a fitted effect of over 60% in size
Target sequence (O94782 whole entry, looked up): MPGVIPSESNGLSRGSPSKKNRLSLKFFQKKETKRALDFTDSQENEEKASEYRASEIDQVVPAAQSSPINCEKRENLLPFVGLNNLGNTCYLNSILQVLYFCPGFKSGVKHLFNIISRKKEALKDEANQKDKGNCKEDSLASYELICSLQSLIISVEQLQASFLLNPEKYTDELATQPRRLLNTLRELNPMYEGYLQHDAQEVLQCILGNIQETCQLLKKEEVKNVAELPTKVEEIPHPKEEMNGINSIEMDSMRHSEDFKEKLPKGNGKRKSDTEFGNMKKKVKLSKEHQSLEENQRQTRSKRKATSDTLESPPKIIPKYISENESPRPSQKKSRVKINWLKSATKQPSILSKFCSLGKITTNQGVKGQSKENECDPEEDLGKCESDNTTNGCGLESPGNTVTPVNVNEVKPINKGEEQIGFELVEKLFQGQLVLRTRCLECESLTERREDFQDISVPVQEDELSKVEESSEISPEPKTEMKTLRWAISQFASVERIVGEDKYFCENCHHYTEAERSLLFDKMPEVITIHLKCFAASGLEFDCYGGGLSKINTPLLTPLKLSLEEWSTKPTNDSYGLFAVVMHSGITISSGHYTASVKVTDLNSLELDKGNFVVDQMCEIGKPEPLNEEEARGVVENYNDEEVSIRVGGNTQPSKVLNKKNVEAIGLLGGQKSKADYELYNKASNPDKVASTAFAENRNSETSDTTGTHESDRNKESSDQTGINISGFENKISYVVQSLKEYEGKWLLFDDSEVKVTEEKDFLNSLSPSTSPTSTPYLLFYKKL
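In this screen, compounds sit with the deubiquitinase complex (1nM) for 15 min at room temperature before Ub-Rho is added at 150nM final. Fluorescence rise is then followed for 6 reads every 60 seconds.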
USP2a inh: USP2a (human) protease inhibition; 0.01% of 330,000 active; O75604; USP2 core, Ub-CHOP2 coupled fluorogenic reporter, 485/531; Potency, µM (titrated, usually from 38.3 µM), without a hit: at the highest dose activity change, negative = inhibition, most hits filed as inhibitors;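 note: potency is the fitted concentration of half-maximal effect; plate controls were DMSO wells for no effect and full inhibition by NEM control for full effect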
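USP2 core (10nM final) preincubated 30min RT with compound in 20mM Tris-HCl pH 8.0, 2mM CaCl2, 2mM beta-mercaptoethanol, 0.05% CHAPS; 25nM Ub-CHOP2 plus 25nM reporter substrate added, fluorescence (Ex485/Em531) read after 60min.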
PLK1 PBD inh: blocks phosphopeptide binding to human PLK1 polo-box domain | Plk1 PBD binding of FITC phosphopeptide, fluorescence polarization | Potency, µM, without a hit: max response, negative = inhibition, hits mostly inhibitors | 2.8% of 360,000 active | AID 720504; note: potency is the fitted concentration of half-maximal effect; series mostly up to about 57 µM; nearly all actives have a fitted effect of over 65% in size
WRN inhibitor: inhibitors of human WRN helicase; Q14191; WRN helicase unwinding, fluorescent forked duplex, kinetic; Potency, µM (highest dose often 114 µM), for inactives: at the top dose activity change, negative = inhibition, hits mostly inhibitors; 0.46% of 360,000 active; AID 651768; note: potency is the fitted concentration of half-maximal effect; nearly all actives have a fitted effect of over 55% in size
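Kinetic fluorescence helicase assay: unwinding of a quenched forked DNA duplex (100 nM final) with 2 mM ATP final raises red fluorescence (525/598 nm). Compounds sat 15 min at room temperature with 20 nM WRN beforehand.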
PI5P4K alpha inh: PI5P4K alpha (human) kinase inhibition; AID 652105; max response, %; 1.2% of 330,000 active; PI5P4Kalpha enzyme, ADP-Glo luminescence, 60 min; active compounds read low; P48426; active = max response of -50% or lower; inconclusive = between -30% and -50%; inactive = -30% or higher; note: value at the top dose of about 77 µM
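Human PI5P4Kalpha with substrate in 0.038 M HEPES pH 7.4, 0.28 mM EGTA, 0.1% CHAPS, 5% DMSO; reaction started with 5 microM ATP (final), 60 min at room temperature. ADP formed read by ADP-Glo luminescence.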
Starred values were filed as active, the others as inactive; ? = inconclusive; . = no result given; [ ] = remark or other dose. Unless noted, calls come from the whole dose curve; as a rule, active = well fitted curve in the direction sought with a large enough effect; inconclusive = small, poorly fitted or top-dose-only effect, or another doubt; inactive = no such curve, though single readings can be large; an effect the other way counts as inactive or inconclusive. Unless noted, % is set by controls: 0 for no effect and ±100 for the full control effect.

SMILES	USP1-UAF1 inh	USP2a inh	PLK1 PBD inh	WRN inhibitor	PI5P4K alpha inh
CCCCNC(=O)Cn1nc(Cc2ccncc2)c2ccccc2c1=O	-17%	-1%	-11%	1%	3
CCCC(=O)OCCNc1cc(Sc2nccn2C)c2nonc2c1[N+](=O)[O-]	-10%	3%	2.4µM*	-33%	-5
COc1ccc(CNC(=O)c2ccc(-c3nc(CSc4ccc(C)cc4)c(C)o3)cc2)c(OC)c1	10%	.	.	.	.
CN(C(=O)c1ccc2c(c1)N(Cc1cccc(Cl)c1)C(=O)c1ccccc1S2(=O)=O)C1CCCCC1	1%	.	.	.	.
O=C(Cc1nnc(NC(=O)c2ccccc2)s1)N/N=C\c1ccc(O)c(O)c1	-3%	0%	?	18µM*	-75*
CCC(CC)NC(=O)/C=C/c1ccccc1Cl	-5%	2%	30µM*	-24%	-12
Cn1cc(S(=O)(=O)c2ccccc2)c(=O)c2cc(Cl)ccc21	-18%	4%	27µM*	9%	-11
Cc1ccc(C)c(Nc2cc(C(=O)NC3CCCCC3)c3ccccc3n2)c1	-14%	.	.	.	.
COc1cccc(NC(=O)Cn2nnc(-c3nc(-c4ccccc4)no3)c2N)c1	-17%	.	.	.	.
COc1cccc(CN(C)Cc2cc(=O)oc3c(C)c(C)ccc23)c1	-17%	-7%	-3%	-4%	10
CCc1nn(CC(=O)Nc2ccc(NC(C)=O)cc2)c(=O)c2cc3sccc3n12	-7%	.	.	.	.
CN(C)C(=O)NC(NC(=S)Nc1ccccc1)C(Cl)(Cl)Cl (centres undefined)	-25%	2%	12µM*	-5%	-4
COc1ccccc1/C=C/C=N/NC(=O)c1cc(-c2ccco2)[nH]n1	-13%	5%	?	-22%	-72*
CCOC(=O)c1oc2nc(C)c3c(c2c1N)CC(C)(C)OC3	-12%	2%	12µM*	4%	?
CCCCN(CCCC)CCNC(=O)c1cc(=O)[nH]c2ccc(S(=O)(=O)N3CCCCCC3)cc12	-9%	.	.	.	.
CCN(Cc1ccccc1)S(=O)(=O)c1ccc(-c2coc(C)n2)cc1	-19%	.	.	.	.
N#Cc1ccc(C(=O)NCc2ccc3c(c2)CCN3C(=O)c2ccc(F)cc2)cc1	-16%	.	.	.	.
O=C(Nc1ccccc1)c1c(F)cccc1F	-25%	0%	0%	-4%	.
COc1cc(NC(=O)Cn2c(=O)oc3cc(S(=O)(=O)N4CCCCCC4)ccc32)cc(OC)c1	-7%	.	.	.	.
COc1ccc2c(c1)c1c(c(=O)n(-c3ccccc3C)c(=O)n1CC(=O)NCc1ccc(C)cc1)n2C	-6%	.	.	.	.
O=C(Nc1ccc(OCc2cc(=O)n3c4c(sc3n2)CCCC4)cc1)c1cccc(F)c1	-26%	.	.	.	.
CCOC(=O)c1c(-c2cccc([N+](=O)[O-])c2)csc1N	-22%	3%	30µM*	-4%	-5
O=C1c2cc(O)cc(O)c2C(=O)c2c1cc(O)c([C@@H](CO)CCO)c2O	-11%	.	-23%	-13%[11.6 µM]	-51*
CCNc1c(NC(=O)c2ccccc2OCC)c(=O)oc2ccccc12	-17%	.	.	.	.
CCn1c(N)c(C(N)=O)sc1=S	-17%	-1%	27µM*	8%	-11
COc1cccc(NC(=O)c2cnn(-c3ccccc3)c2-n2cccc2)c1	-12%	.	.	.	.
Cc1ccc(C(=O)Nc2ccc3nc(SCC(=O)N4CCCc5ccccc54)sc3c2)cc1	4%	.	.	.	.
COc1ccc(-c2csc(N3CCN(c4cc5c(cc4Cl)nc(-c4ccncc4)n5CCOCCO)CC3)n2)cc1	-15%	0%	27µM*	-4%	-3

Assay outcomes: PubChem, National Center for Advancing Translational Sciences (NCATS)
